The results in this text go back to PubChem BioAssay AID1662 (Broad Institute, 2009).

Each structure is given as a SMILES string. Screen size: about 300,000 compounds; about 4,000 (1.3%) were called active.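 Rule for the calls: active = mean replicate score, as percent of positive control median, at least 50; inconclusive = mean below 50 but one replicate at or above 50; inactive = mean and every replicate below 50.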 Many of the other results were omitted from the sample, so actives are more common in it than they were.

A short description of the test: S. pyogenes SKKanGAS growth inhibitors in kanamycin, primary screen, streptokinase expression inhibitor project, SKKanGAS strain, BacTiter-Glo luminescence (AID 1662).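 Note: strain carries kanamycin resistance gene driven by streptokinase promoter and grows in 40 µg/ml kanamycin; loss of luminescence reflects streptokinase promoter inhibition or plain growth inhibition; 0% = median of DMSO wells and 100% = positive control at its reference dose.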 The note with it: 6 h, at 7.5 µM, hits give high values.
On to `O=C(NC1CCCCC1)c1cc([N+](=O)[O-])ccc1N1CCOCC1`, for which the inhibition was 3.56% (inactive).

Take `Nc1ccc(S(=O)(=O)Nc2nccc(/C=C/c3ccc(Br)s3)n2)cc1`: the inhibition was 2.22% (inactive).

Consider `O=C1NN(c2ccccc2)C(=O)/C1=C/c1ccc(-c2cccc(C(=O)O)c2)o1`, for which the inhibition was -2.46% (inactive). The figure for `O=C(NNC1=C(C(=O)C(F)(F)F)CCC1)c1ccncc1` is 18.5% (inactive); for `COc1cc(/C=N/Nc2nc3ccccc3s2)ccc1O` it is -7.58% (inactive). With `COc1ccccc1NC(=O)CSc1nc2sc(C)c(C)c2c(=O)n1Cc1ccco1` the figure was 52.6% (active); with `COc1ccc(C(=O)O)cc1S(=O)(=O)NCc1cccnc1`, 0.329% (inactive); with `CCOc1ccccc1NC(=O)C12CC3CC(C1)CC(c1ccc(C)cc1)(C3)C2`, 20.1% (inactive).

Take `Cc1ccc(C(CNC(=O)Nc2cccc(C)c2)N2CCN(C)CC2)cc1` (centres undefined): the inhibition is -5.31% (inactive). Consider `CCOc1ccccc1Nc1ccc2nonc2c1[N+](=O)[O-]`, for which the inhibition is -0.208% (inactive). With `Cc1ccc(-c2nc3ccccc3[nH]2)cc1NC(=O)c1sc2ccccc2c1Cl` the figure was 4.45% (inactive).

Take `CC(C)(C)NC(=O)C(=O)NN=C1CCCCCCC1`: the inhibition was -3.09% (inactive). The figure for `O=C1OC(OC(=O)c2ccccc2Br)C(N2CCOCC2)=C1Cl` (centres undefined) is 35.8% (inactive); for `CN1C(=O)C2(OCCCO2)c2cc(Cl)ccc21` it is -1.28% (inactive); for `O=S(=O)(NCC1CC1)c1ccc(F)c(Cl)c1` it is -1.69% (inactive).

Regarding `O=C(CSc1ccc(-c2ccc(Br)cc2)nn1)NCC1CCCO1` (centres undefined), the inhibition was -6.3% (inactive). Take `O=C(Nc1nnc(C2COc3ccccc3O2)o1)c1ccc(F)cc1` (centres undefined): the inhibition is 103% (active). The figure for `Cc1cccc(C(=O)Nc2ccccc2-c2nnn(CC(=O)Nc3ccc4c(c3)OCCO4)n2)c1` is 59.1% (active); for `CCn1cc(CCC(=O)NCc2ccc(F)cc2)c2ccccc21` it is 0.859% (inactive).

With `Nc1nonc1-n1nnc(C(=O)N/N=C/c2ccccc2O)c1CN1CCCC1`, the inhibition is -2.71% (inactive). The figure for `CCOC(=O)CC(NC(=O)C1c2ccccc2Oc2ccccc21)c1ccc(C)cc1` (centres undefined) is 5.34% (inactive); for `Oc1ccc(Br)cc1/C=N/Nc1ccccn1` it is 106% (active). With `COc1ccc(-c2n[nH]c(C)c2-c2ccccc2OC)c(O)c1` the figure was 1.39% (inactive); with `CC(=O)Nc1ccc(Nc2ncnc3c2nnn3Cc2ccccc2Cl)cc1`, 1.15% (inactive); with `COc1ccc(OC)c(S(=O)(=O)Nc2cccc(-c3ccc4nncn4n3)c2)c1`, -5.29% (inactive).

Turning to `O=C(c1cccc(F)c1)N1CCN(c2ccc([N+](=O)[O-])c3cccnc23)CC1`, the inhibition is -4.2% (inactive). The figure for `C/C(=N\Nc1cccc(C(=O)O)c1)c1ccc2c(c1)Nc1ccccc1S2` is 0.801% (inactive).

Regarding `CCCCCC(=O)NC(=S)NNC(=O)c1ccc([N+](=O)[O-])cc1`, the inhibition is 21.9% (inactive). The figure for `O=C(O)CC(Cn1cnnn1)c1ccccc1` (centres undefined) is -1.95% (inactive). With `O=C(Nc1ccc2nc3n(c(=O)c2c1)CCCCC3)c1ccccc1Cl` the figure was -2.99% (inactive); with `CN(c1cccc(NC(=O)Nc2ccc(Cl)cc2)c1)S(C)(=O)=O`, -13.9% (inactive); with `CCn1c(N)c(Br)c(=O)[nH]c1=O`, 0.526% (inactive). Turning to `CC(C)Cc1oc(C(=O)O)cc1CN`, the inhibition is 4.13% (inactive). With `CCOc1ccc(C(=O)Nc2c3c(nn2-c2ccccc2)CS(=O)(=O)C3)cc1` the figure was 1.84% (inactive); with `Cc1ccc(NC(=O)c2nc[nH]c2C(=O)N[C@@H](CCCCNC(=O)OC(C)(C)C)C(=O)OC(C)(C)C)cc1`, 76.8% (active).

Consider `CCOC(=O)c1cnc(Nc2nc3ccccc3o2)nc1CSC(=S)N1CCCCC1`, for which the inhibition was 30.1% (inactive). With `Cn1ccc(=Nc2ccc(NC(=O)c3ccc(N=c4ccn(C)c5ccc([N+](=O)[O-])cc45)cc3)cc2)cc1` the figure was 75.8% (active); with `O=C(CN1CCSCC1)N/N=C/c1ccc(F)cc1F`, -4.84% (inactive); with `CC[C@H]1OC(=O)[C@H](C)[C@@H](O[C@H]2C[C@@](C)(OC)[C@@H](O)[C@H](C)O2)[C@H](C)[C@@H](O[C@@H]2O[C@H](C)C[C@H](N(C)C)[C@H]2O)[C@](C)(O)C[C@@H](C)[C@@H]2N[C@@H](COCCOC)O[C@H]([C@H]2C)[C@]1(C)O`, 106% (active). The figure for `COC(=O)N/N=C/c1ccc(-c2ccc(Cl)c(Cl)c2)o1` is -12.4% (inactive). With `Cc1c(CC(=O)NCCCCCC(=O)O)c(=O)oc2cc3occ(-c4ccccc4)c3cc12` the figure was 18.7% (inactive); with `CC(C)Cn1c(CCC(=O)O)ccc1-c1cccs1`, -8.87% (inactive); with `O=C(Nc1ccc(-c2csc(Nc3cccc(C(F)(F)F)c3)n2)cc1)c1cccc(C(F)(F)F)c1`, 98.6% (active).

With `CC1(C)Cc2c(sc(NC(=O)C(=O)NCC3CCCO3)c2C(=O)O)CO1` (centres undefined), the inhibition was 2.62% (inactive). With `CCOC(=O)/C(C#N)=C/c1cn(CCC(=O)O)nc1-c1ccc(Br)cc1` the figure was -0.784% (inactive). The figure for `CC(C)NC(=S)NN=C1CCCCCCCCCCC1` is 63.8% (active); for `Nc1nc(NC(=O)/C=C/c2ccccc2)nn1-c1ccccc1` it is -11.5% (inactive). The figure for `CC(C)Oc1ccc(S(=O)(=O)N2CCOCC2)cc1NC(=O)C1CSC2(C)CCC(=O)N12` (centres undefined) is 12% (inactive). With `CC(=O)NC(=S)Nc1ccc(NC(=S)NC(=O)c2ccc([N+](=O)[O-])cc2)cc1`, the inhibition is 60.3% (active). `COc1ccc(Oc2cn[nH]c2-c2ccc(OC)cc2O)cc1`: the inhibition was 13.6% (inactive).

On to `COc1ccc(N=Nc2ccc(O)c(P(=O)(c3ccccc3)c3ccccc3)c2)cc1`, for which the inhibition is 41.2% (inactive). The figure for `COC(=O)N/N=C/c1ccc(/C=N/NC(=O)OC)cc1` is -10.9% (inactive); for `O=C1CC2(CCCC2)Oc2ccc(Cl)cc21` it is 9.19% (inactive); for `N#Cc1ccc(Oc2cc(C(F)(F)F)nc(-c3ccccn3)n2)cc1` it is -2.81% (inactive). With `CSc1ccc(S(=O)(=O)Nc2cccc(F)c2)cc1` the figure was 7.04% (inactive); with `Cc1cccc(CSc2nnc(NC(=O)CSc3nnc(C)s3)s2)c1`, 7.83% (inactive). In the case of `COc1cccc(/C(C)=N/Nc2ncc(Cl)cc2Cl)c1`, the inhibition was -4.25% (inactive). The figure for `Clc1ccc(C2=CSC3=Nc4cccc5cccc(c45)N23)cc1` is 58.7% (active).

For `C=C(C)COc1ccc(-c2n[nH]c(C)c2-c2ccccc2)c(O)c1`, the inhibition is 62.3% (active).

In general, inhibition refers to the change of the read-out against control, counted positive when it falls.
